Reference: article PMC12136788
Positions count from the first letter of the chain named. Over roughly 24,000 sequences, “enrichment r” has its median near 0.99; the highest 2% begin near 3.7. Shown is part of a subset that was picked to be rich in the highest values.

T1: UNK ZnF1-3 (human, UniProt Q9C0B0 31-174)
T1 sequence: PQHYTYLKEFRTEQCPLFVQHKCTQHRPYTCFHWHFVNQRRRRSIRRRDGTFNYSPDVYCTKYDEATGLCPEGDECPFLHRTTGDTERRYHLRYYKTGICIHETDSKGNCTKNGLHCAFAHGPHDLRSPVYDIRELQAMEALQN

B1: chr1:93299114:93299115:+_ENSG00000122406_ENST00000370321|hu_hu|motif|central (ssRNA)
RNA: GGGAGUUCUACAGUCCGACGAUCUUGUAUCACCAAGCGUUUCCGAGCAUAAUAAUCAGUUUUACCCUCUCGUCGUCUUCGGAAUUUCACUUGGUAUCUCUUAAAGUAGGCCUUAUUCUUAACAACUUUAACAAACCCCAUCCUCAACAGAGGAUUGAGCAUCA
B2: chr3:32335226:32335227:+_ENSMUSG00000027665_ENSMUST00000108243|mus_mus|motif|central (ssRNA)
RNA: GGGAGUUCUACAGUCCGACGAUCGGCCUCUCUGAACAGUUCAUGUUUGAUGGUGACGAGUGUGGCCUCACGGAGGCAUUCGGAAGUCACUAUCAUUCCAUUGGGGAGUAAACAUUCCACUAGGAUUCGUGGGGGCAUCAAGUGCAACAGAGGAUUGAGCAUCA
B3: chr7:54825262:54825263:-_ENSG00000132432_ENST00000352861|hu_hu|hu_hu_hu_mus_False|48_78 (ssRNA)
RNA: GGGAGUUCUACAGUCCGACGAUCCUGCCGGCUGGGCUCCACAAACUGCAUUACCUGCAUGACUGCCGUUGGAUGGCGGAUUGAGAGUGCCAGGGACCGUAGCUCAGGAGAGAACCGAGCCCAACGGAACCGGAAGCUGGCAACCAACAGAGGAUUGAGCAUCA
B4: 93048056_93048176_2666_3pUTR_ENSMUSG00000020964_ENSMUST00000021347|mouse|control|control (ssRNA)
RNA: GGGAGUUCUACAGUCCGACGAUCCACUGAGAGUUGUCAUUCCGUAUGGCACUGAAACAAACAUUCACUGCAGCUCUGCCGAGAGCCGCGCAUCCCUGAAAAGGAAGGCAGCAGGUUCUAAGCAGCUUCUGGGAUUCAACACGCCAACAGAGGAUUGAGCAUCA
B5: chrX:165757501:165757502:-_ENSMUSG00000031352_ENSMUST00000112115|mus_mus|FALSE|FALSE (ssRNA)
RNA: GGGAGUUCUACAGUCCGACGAUCAGCAGGAGAAGAUGCUGAGGCACCCAUGGCUGGAAUCACAGGGGUCACUCCCAAUCUAAAAUACCCAGCAAAACGGGAGGCAAGGAGCGGCGAAGGGCAGGAAGCCACCAGUGUUGCCUUCAACAGAGGAUUGAGCAUCA
B6: chr17:56552419:56552420:-_ENSMUSG00000013236_ENSMUST00000086828|mus_mus|mus_mus_mus_hu_False|88_98 (ssRNA)
RNA: GGGAGUUCUACAGUCCGACGAUCAAAAAAUACACUAUAAAAAAAAAAAAGAAAAAAACGGGAUACAGUUACACUGAGAGUUUUAAAAGAAAGCUGGAUUCUGGUCCCAGCCCAGUGUCCCCAGGCUGCAGAGCGGGGAGGAGCCAACAGAGGAUUGAGCAUCA
B7: chr17:56552419:56552420:-_ENSMUSG00000013236_ENSMUST00000086828|mus_mus|mus_mus_mus_hu_False|1_88 (ssRNA)
RNA: B6 RNA with A38U, A39U, A138C, G139A, C143G
B8: chr17:56552419:56552420:-_ENSMUSG00000013236_ENSMUST00000086828|mus_mus|mus_mus_mus_hu_False|18_88 (ssRNA)
RNA: B6 RNA with A38U, A39U, U117G, C119A, C120G, C121G, A122C, G123A, C125G, U126G
B9: chr17:56552419:56552420:-_ENSMUSG00000013236_ENSMUST00000086828|mus_mus|mus_mus_mus_hu_False|48_88 (ssRNA)
RNA: B6 RNA with A38U, A39U, G88A, G92A, C93U, U94A, G95A

What follows are binders tested against T1, UNK ZnF1-3 (assay: nsRBNS (natural sequence RNA bind-n-seq); RBNS binding buffer (assumed for nsRBNS): 25 mM Tris pH 7.5, 150 mM KCl, 3 mM MgCl2, 0.01% Triton X-100, 500 ug/ml BSA, 20 U/ml SUPERase-In, 4 C; UNK is unkempt and MSI1 is Musashi-1; names of the RNAs are library labels; protein concentration not given here; high values mean tight binding).

Binder | binding signal
B1 | 0.572 enrichment R
B2 | 1.05 enrichment R
B3 | 1.55 enrichment R
B4 | 0.952 enrichment R
B5 | 1.75 enrichment R
B6 | 16 enrichment R
B7 | 7.19 enrichment R
B8 | 9.03 enrichment R
B9 | 16.3 enrichment R
